Results published in PubChem BioAssay (EPA / NIEHS).
Calls of active or inactive are those of the source. The calls were made as follows: active = hit-call score of the fitted dose curve at least 0.9, where 1 is the maximum; inactive = score below 0.9.

What was measured:
[1] = biological target: Bile acid receptor (Homo sapiens) (UniProt Q96RI1); assay: ATG_IR1_CIS: Attagene CIS-FACTORIAL HepG2 Assay for human Nuclear Receptor Subfamily 1 Group H Member 4 (NR1H4), IR1 submotif (AID 2282946); settings: IR1 reporter transcription, actives raise or lower the signal
How it was run: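 HepG2 cells transiently transfected with multiple cis-promoter-driven reporter units to measure endogenous transcription factor activity; 24 h exposure. Reporter mRNA read by RT-PCR, FAM labelling, HpaI digestion and capillary electrophoresis. Bidirectional fit versus DMSO.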

[2] = ATG_GRE_CIS: Attagene CIS-FACTORIAL HepG2 Assay for human Glucocorticoid Response Elements (GRE) (AID 2282947); settings: HepG2 GRE cis-reporter, Attagene multiplex mRNA; actives raise or lower the signal
How it was run: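 Transiently transfected HepG2 cells carrying GRE cis-reporter units (endogenous TF activity) dosed 24 h; reporter mRNA quantified by RT-PCR, 6-FAM labelling, HpaI digestion and capillary electrophoresis. Bidirectional fit versus DMSO baseline.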

[3] = ATG_ISRE_CIS: Attagene CIS-FACTORIAL HepG2 Assay for human Interferon Regulatory Factor 1 (IRF1) binding to an Interferon-Stimulated Response Element (ISRE) (AID 2282948); settings: HepG2 ISRE cis-reporter (Attagene), mRNA transcription readout; actives raise or lower the signal
How it was run: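 Quantitation relies on labelled RT-PCR fragments separated by capillary electrophoresis. Human HepG2 cells bearing cis-promoter reporter constructs were treated 24 h; DMSO served as baseline for bidirectional fitting.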

[4] = ATG_M_06_CIS: Attagene CIS-FACTORIAL HepG2 Assay for M06 Transcription Factor (Internal Marker) (AID 2282950); settings: HepG2 Attagene CIS-FACTORIAL M06 internal marker reporter; actives raise or lower the signal
How it was run: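 Internal background marker within multiplexed cis-reporter HepG2 system. Cells transiently transfected, dosed 24 h; reporter mRNA measured by RT-PCR, HpaI digestion and capillary electrophoresis. Bidirectional fit relative to DMSO.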

[5] = biological target: Hepatocyte nuclear factor 6 (Homo sapiens) (UniProt Q9UBC0); assay: ATG_HNF6_CIS: Attagene CIS-FACTORIAL HepG2 Assay for human Hepatocyte Nuclear Factor 6 (HNF6) (AID 2282952); settings: HepG2 Attagene cis-factorial HNF6 reporter transcription; actives raise or lower the signal
How it was run: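 Cells are HepG2 carrying transiently transfected cis-promoter reporter units. Treatment lasts 24 h, after which reporter transcripts are reverse-transcribed, amplified, FAM-labelled and sized by capillary electrophoresis. DMSO serves as baseline.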

[6] = ATG_MRE_CIS: Attagene CIS-FACTORIAL HepG2 Assay for human Metal Responsive Element (MRE) (AID 2282954); settings: HepG2 MRE cis-reporter transcription, Attagene multiplex; actives raise or lower the signal
How it was run: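 HepG2 cells transiently transfected with cis-element-driven reporter units; mRNA measured 24 h after dosing. Reporter transcripts quantified by RT-PCR, FAM labelling, HpaI digestion and capillary electrophoresis; bidirectional fit versus DMSO.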

[7] = ATG_M_32_CIS: Attagene CIS-FACTORIAL HepG2 Assay for M32 Transcription Factor (Internal Marker) (AID 2282949); settings: HepG2 Attagene cis-factorial M32 reporter, mRNA; actives raise or lower the signal;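 also: background control marker of the multiplexed CIS panel rather than a real target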
How it was run: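 Fluorescent capillary electrophoresis peaks of HpaI-digested, FAM-labelled RT-PCR reporter products give the signal. Source: transiently transfected human liver HepG2 cells, 24 h after chemical dosing; bidirectional fitting against DMSO.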

[8] = biological target: Hypoxia-inducible factor 1-alpha (Homo sapiens) (UniProt Q16665); assay: ATG_HIF1a_CIS: Attagene CIS-FACTORIAL HepG2 Assay for human Hypoxia Inducible Factor 1 (HIF1A) (AID 2282951); settings: HepG2 Attagene cis-factorial HIF1a reporter transcription; actives raise or lower the signal
How it was run: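 HepG2, transient cis-reporter library, 24 h dosing. RNA → RT (oligo dT) → PCR → 6-FAM primer extension → HpaI → CE. Bidirectional curve fit vs DMSO.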

[9] = biological target: Heat shock factor protein 1 (Homo sapiens) (UniProt Q00613); assay: ATG_HSE_CIS: Attagene CIS-FACTORIAL HepG2 Assay for human Heat Shock Transcription Factor 1 (HSE) (AID 2282953); settings: HepG2 HSE cis-reporter, Attagene RNA transcription; actives raise or lower the signal
How it was run: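 HepG2 cells transfected with cis-promoter reporter units sensing endogenous transcription factor activity; reporter mRNA quantified 24 h post-dose by RT-PCR and capillary electrophoresis of 6-FAM-labelled products. Bidirectional fitting against DMSO.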

[10] = ATG_PBREM_CIS: Attagene CIS-FACTORIAL HepG2 Assay for human Phenobarbital-responsive Enhancer Module (PBREM) (AID 2282955); settings: HepG2 PBREM cis-reporter, Attagene multiplexed transcription; actives raise or lower the signal
How it was run: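 HepG2, transient MRTU transfection, 24 h dosing; RNA → oligo(dT) RT → PCR → 6-FAM extension → HpaI → CE. Bidirectional fit vs DMSO.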

Chain of Heat shock factor protein 1 (Homo sapiens) (Q00613 whole entry, looked up): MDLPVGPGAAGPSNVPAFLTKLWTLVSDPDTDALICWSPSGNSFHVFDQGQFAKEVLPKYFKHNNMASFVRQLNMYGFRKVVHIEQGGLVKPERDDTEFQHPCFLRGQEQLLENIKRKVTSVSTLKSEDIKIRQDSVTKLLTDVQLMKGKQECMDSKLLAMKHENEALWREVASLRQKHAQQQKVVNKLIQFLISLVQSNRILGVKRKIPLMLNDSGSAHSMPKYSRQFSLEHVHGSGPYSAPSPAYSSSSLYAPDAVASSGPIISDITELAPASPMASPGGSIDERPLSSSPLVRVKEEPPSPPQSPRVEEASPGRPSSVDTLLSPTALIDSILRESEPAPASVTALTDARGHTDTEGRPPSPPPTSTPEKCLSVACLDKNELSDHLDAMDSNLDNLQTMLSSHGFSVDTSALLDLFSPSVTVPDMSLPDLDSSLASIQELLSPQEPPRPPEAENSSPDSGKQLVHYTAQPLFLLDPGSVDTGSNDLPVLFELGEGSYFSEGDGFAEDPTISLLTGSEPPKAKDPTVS
Chain of Hypoxia-inducible factor 1-alpha (Homo sapiens) (Q16665 whole entry, looked up): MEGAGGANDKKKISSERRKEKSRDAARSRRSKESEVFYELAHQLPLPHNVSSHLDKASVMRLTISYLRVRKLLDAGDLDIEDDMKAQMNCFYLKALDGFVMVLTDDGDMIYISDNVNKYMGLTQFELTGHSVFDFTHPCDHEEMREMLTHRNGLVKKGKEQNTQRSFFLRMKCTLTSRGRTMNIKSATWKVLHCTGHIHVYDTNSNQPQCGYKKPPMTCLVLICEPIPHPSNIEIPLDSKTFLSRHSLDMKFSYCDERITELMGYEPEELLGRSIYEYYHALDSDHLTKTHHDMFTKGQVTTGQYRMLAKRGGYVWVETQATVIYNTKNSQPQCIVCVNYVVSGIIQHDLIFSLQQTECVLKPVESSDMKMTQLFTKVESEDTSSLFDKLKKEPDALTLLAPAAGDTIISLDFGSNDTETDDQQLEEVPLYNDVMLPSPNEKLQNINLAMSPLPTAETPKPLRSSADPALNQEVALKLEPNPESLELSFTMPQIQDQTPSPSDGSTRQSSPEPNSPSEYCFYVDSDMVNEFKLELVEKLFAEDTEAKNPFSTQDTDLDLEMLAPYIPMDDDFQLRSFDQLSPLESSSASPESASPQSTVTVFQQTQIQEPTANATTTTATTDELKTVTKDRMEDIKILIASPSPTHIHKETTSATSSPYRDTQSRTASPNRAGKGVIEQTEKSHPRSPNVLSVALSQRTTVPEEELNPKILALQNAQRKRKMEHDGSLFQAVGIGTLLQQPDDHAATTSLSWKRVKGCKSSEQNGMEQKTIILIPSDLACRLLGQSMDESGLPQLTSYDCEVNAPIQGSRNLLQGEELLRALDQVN
Chain of Hepatocyte nuclear factor 6 (Homo sapiens) (Q9UBC0 whole entry, looked up): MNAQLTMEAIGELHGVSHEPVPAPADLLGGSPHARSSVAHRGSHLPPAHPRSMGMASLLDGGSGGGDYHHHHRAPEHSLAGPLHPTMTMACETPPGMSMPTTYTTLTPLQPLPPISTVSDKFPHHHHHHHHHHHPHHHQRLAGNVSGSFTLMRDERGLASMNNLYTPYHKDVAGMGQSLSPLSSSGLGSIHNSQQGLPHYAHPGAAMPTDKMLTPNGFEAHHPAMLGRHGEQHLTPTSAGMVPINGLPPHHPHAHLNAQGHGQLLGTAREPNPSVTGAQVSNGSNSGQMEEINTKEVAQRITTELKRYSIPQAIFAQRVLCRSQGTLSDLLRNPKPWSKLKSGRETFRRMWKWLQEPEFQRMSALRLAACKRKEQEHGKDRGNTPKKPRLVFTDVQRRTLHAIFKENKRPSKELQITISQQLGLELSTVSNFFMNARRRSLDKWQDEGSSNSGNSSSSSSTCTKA
Chain of Bile acid receptor (Homo sapiens) (Q96RI1 whole entry, looked up): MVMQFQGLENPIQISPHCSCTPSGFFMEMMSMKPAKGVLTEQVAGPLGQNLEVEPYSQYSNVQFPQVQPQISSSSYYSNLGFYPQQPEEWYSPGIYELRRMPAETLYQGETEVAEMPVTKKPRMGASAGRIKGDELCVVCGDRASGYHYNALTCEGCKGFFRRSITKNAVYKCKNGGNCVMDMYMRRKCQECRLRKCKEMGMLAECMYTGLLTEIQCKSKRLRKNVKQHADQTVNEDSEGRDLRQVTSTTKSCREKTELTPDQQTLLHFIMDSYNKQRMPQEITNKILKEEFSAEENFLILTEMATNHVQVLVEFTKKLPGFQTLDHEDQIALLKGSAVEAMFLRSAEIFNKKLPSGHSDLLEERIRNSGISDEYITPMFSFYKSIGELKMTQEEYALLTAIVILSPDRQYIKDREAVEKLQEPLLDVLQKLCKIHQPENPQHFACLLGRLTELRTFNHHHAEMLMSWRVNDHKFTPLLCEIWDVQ

Compound	outcome [1]	outcome [2]	outcome [3]	outcome [4]	outcome [5]	outcome [6]	outcome [7]	outcome [8]	outcome [9]	outcome [10]	AC50 [1]	AC50 [3]	AC50 [8]	AC50 [9]	AC50 [6]	AC50 [10]	AC50 [5]
CC(C)=CCC/C(C)=C/CO	inactive	inactive	inactive	inactive	inactive	inactive											
CC(C)(O)c1coc(S(=O)(=O)NC(=O)Nc2c3c(cc4c2CCC4)CCC3)c1	inactive	inactive	inactive	inactive	inactive	inactive	inactive	inactive	inactive	inactive							
CC(O)CN(CCN(CC(C)O)CC(C)O)CC(C)O (configuration not stated)	inactive	inactive	inactive	inactive	inactive	inactive			inactive	inactive							
CCN(C(=O)c1cc(C)cc(OC[C@H](C)Nc2ccncc2)c1)C(C)C		inactive	inactive	inactive	inactive	inactive	inactive	inactive	inactive	inactive	42 µM (active)						
Cc1ccc(O)cc1	inactive	inactive	inactive	inactive	inactive	inactive			inactive	inactive							
Fc1ccccc1[C@@H](F)COC1CCC(Nc2ncnc3[nH]ncc23)CC1 (some centres not stated)	inactive	inactive		inactive	inactive		inactive					100 µM (active)	2.96 µM (active)	157 µM (active)	103 µM (active)	26.2 µM (active)	
C1=CCCC=CCCC=CCC1	inactive	inactive	inactive	inactive	inactive	inactive	inactive	inactive	inactive	inactive							
CC[C@H](C)C(=O)O[C@H]1C[C@@H](C)C=C2C=C[C@H](C)[C@H](CC[C@@H]3C[C@@H](O)CC(=O)O3)[C@H]21	inactive	inactive	inactive	inactive	inactive			inactive	inactive	inactive					10.5 µM (active)		
Cc1ccc(C)c(O)c1	inactive	inactive	inactive	inactive	inactive	inactive		inactive	inactive	inactive							
Cc1[nH]cnc1C[C@H]1CCc2c(C)c3ccccc3n2C1=O	inactive	inactive		inactive	inactive		inactive					21.9 µM (active)	20.7 µM (active)	46.5 µM (active)	33.9 µM (active)	15.8 µM (active)	
CCCCC(CC)COC(=O)c1ccc(C(=O)OCC(CC)CCCC)cc1 (configuration not stated)	inactive		inactive	inactive	inactive	inactive	inactive	inactive	inactive								
CC1(C)C(=O)N(Br)C(=O)N1Br	inactive	inactive	inactive	inactive	inactive	inactive	inactive	inactive	inactive	inactive							
COc1ccc(/C=C/S(=O)(=O)NC(=O)c2ccc(C)cc2Cl)cc1	inactive	inactive	inactive	inactive	inactive	inactive		inactive	inactive								
CCOc1cccc(-n2cc(C(=O)N3CCN(c4cc(C(=O)O)c5ccccc5c4)CC3)nc2-c2ccc(C)cc2)c1		inactive		inactive	inactive		inactive			inactive	24.8 µM (active)	22.8 µM (active)	6.55 µM (active)	61.4 µM (active)	32.3 µM (active)		
CCOCCO	inactive	inactive	inactive	inactive	inactive	inactive	inactive	inactive	inactive	inactive							
CC(C)c1cccc(C(C)C)c1N1C(=O)c2ccc(O)cc2C1=O		inactive		inactive			inactive	inactive			69.5 µM (active)	84.7 µM (active)		68.4 µM (active)	76.9 µM (active)		124 µM (active)
COc1cccc(-c2ccc(/C=C\CN3CCCCCC3)cc2Cl)c1	inactive	inactive	inactive	inactive	inactive	inactive		inactive	inactive	inactive							
COCCOCCOCCOC	inactive	inactive	inactive	inactive	inactive	inactive		inactive	inactive								
CN(C)c1ccc(Cc2ccc(N(C)C)cc2)cc1	inactive	inactive	inactive	inactive	inactive		inactive	inactive	inactive						50.3 µM (active)		
CC(C)=CCC/C(C)=C\CO	inactive	inactive	inactive	inactive	inactive	inactive	inactive										
Oc1ccc2c(c1)-c1ccccc1C2		inactive		inactive	inactive			inactive			1.3 µM (active)	100 µM (active)		26.5 µM (active)	40.8 µM (active)	59.6 µM (active)	
